Shown are actives, neighbours in structure and some others; about 19% of the full set was active somewhere.
TDP1 cell noCPT: qHTS for Inhibitors of human tyrosyl-DNA phosphodiesterase 1 (TDP1): qHTS in cells in absence of CPT; DT40 Tdp1-/- hTDP1 cells, no CPT, ATP luminescence, 48 h; Potency, µM (series often up to 46.2 µM), for inactives: top-dose activity change, negative = growth inhibition, usual class: inhibitors; hit rate 15% among 420,000; further: potency means the concentration at half of the fitted maximal effect; nearly all actives have a fitted effect of over 55% in size
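No-CPT arm: Tdp1-/-;hTDP1 DT40 cells (400/well) plus compounds, incubated ≥48 hr at 37 °C. Readout CellTiter-Glo luminescence.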
HT1080 IDH1KD tx: HT-1080 IDH1 knockdown cell toxicity (counter line) | Potency, µM (series often up to 46.1 µM), inactives show at the highest dose activity, negative = toxicity, hits mostly cytotoxic | HT-1080 IDH1 knockdown viability, ATP luminescence, 48 h | AID 686971 | hit rate 2% among 360,000;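 further: potency means the concentration at half of the fitted maximal effect; 0% = DMSO wells and -100% = cell-free medium wells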
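Assay cells: HT-1080 with IDH1 knockdown, 750 per well, RPMI/5% FBS. Exposure: 48 h at 37 °C following 2 h pre-incubation. Read: CellTiter-Glo luminescence; fitted concentration-response, curve class assigned.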
IL1B secr inh: blocks inflammasome-driven IL-1 beta release; THP-1 LPS/ATP IL-1B secretion, AlphaLISA, 16 h; active compounds read low; activity change, % at 57.5 µM; hit rate 4.7% among 360,000; in the data active means activity change below about -50%; inconclusive means mostly about -30% to -49%
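THP-1 cells pretreated 1 hr with compounds (up to 57.5 uM final), then stimulated with LPS (250 ng/mL final) plus ATP (1.25 mM final); secreted IL-1B measured by AlphaLISA after 16 hr, decreased signal indicating inhibition.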
ELG1 DNA repair: inhibitors of ELG1-dependent DNA repair in HEK293T cells; HEK293T ELG1-luciferase reporter, luminescence, 16 h; DNA damage induced by 5-fluorouridine; Potency, µM (doses to about 46.1 µM), for inactives: at the highest dose activity change, negative = inhibition, actives largely listed as inhibitors; hit rate 2.3% among 330,000; AID 504467; further: potency means the concentration at half of the fitted maximal effect; nearly all actives have a fitted effect of over 55% in size
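Step one: seed 2,000 cells per well. Step two: pin-transfer compound or DMSO alongside 5-fluorouridine. Step three: incubate 16 hr, 37 °C, 5% CO2. Step four: add ONE-Glo, wait 30 min, read luminescence.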
HT1080-NT tox: kills 2HG-producing HT-1080-NT fibrosarcoma cells; hit rate 1.6% among 360,000; HT-1080-NT fibrosarcoma viability, CellTiter-Glo ATP luminescence, 48 h; AID 686970; Potency, µM (doses to about 46.1 µM), without a hit: top-dose activity, negative = less viability, usual class: cytotoxic;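 further: NT is the 2HG producing partner of a matched IDH1 knockdown line; potency means the concentration at half of the fitted maximal effect; 0% = DMSO-treated cells and -100% = media-only wells without cells; nearly all actives have a fitted effect of over 55% in size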
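Viability by CellTiter-Glo luminescence after 48 h compound exposure at 37C of HT-1080-NT cells (750/well, RPMI, 5% FBS). % activity scaled between DMSO wells and medium-only wells, then curve-fitted and categorized by curve class.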
TDP1 cell CPT: DT40-hTDP1 cell growth loss with CPT; hit rate 12% among 420,000; chicken DT40 Tdp1-/-;hTDP1 cells + 20 nM CPT, ATP luminescence, 48 h; AID 686979; Potency, µM (highest dose often 46.2 µM), for inactives: at the highest dose activity change, negative = growth inhibition, most hits filed as inhibitors; further: potency means the concentration at half of the fitted maximal effect; nearly all actives have a fitted effect of over 55% in size
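Chicken DT40 Tdp1-/- cells complemented with human TDP1, 400 cells/well, exposed to compounds plus 20 nM camptothecin for at least 48 h at 37 C; viability read as ATP content by CellTiter-Glo luminescence.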
An asterisk follows results filed as active; ? = inconclusive; / = no result given; [ ] = another dose, or the depositor's remark. Unless noted, the call rests on the fitted dose curve; in most records, active means well fitted curve in the direction sought with a large enough effect; inconclusive means small, poorly fitted or top-dose-only effect, or another doubt; inactive means no such curve, though single readings can be large; an effect the other way counts as inactive or inconclusive. Unless noted, on the % scale 0 is the no-effect control and ±100 the full control effect.

SMILES	TDP1 cell noCPT	HT1080 IDH1KD tx	IL1B secr inh	ELG1 DNA repair	HT1080-NT tox	TDP1 cell CPT
CCc1nc(SCC(=O)N2CCN(C(=O)c3ccco3)CC2)c2c3c(sc2n1)CCCC3	13µM*	?	22	?	-12%	?
O=C(CN1C(=O)NC2(CCCCCCC2)C1=O)Nc1ccc(OC(F)F)cc1	18µM*	-29%	-14	0%	-8%	23µM*
Cc1sc2nc(SCC(=O)Nc3c(C)n(C)n(-c4ccccc4)c3=O)n(C)c(=O)c2c1C	-30%	-7%	10	?	-1%	-26%
C[C@H](CO)N1C[C@H](C)[C@@H](CN(C)S(=O)(=O)c2cn(C)cn2)Oc2c(NC(=O)Nc3ccc(C(F)(F)F)cc3)cccc2C1=O	-86%	-3%	11	1%	2%	?
CCCCCCCCCCCCCCCC(=O)OC[C@@H](O)[C@H]1OC[C@H](O)[C@H]1O	-14%	/	/	/	/	4%
CC(C)Nc1cc(N2CCCC2)ccc1[N+](=O)[O-]	-16%	0%	-2	13%	0%	?
O=C(Nc1ccccc1C(F)(F)F)N1CCN(c2ccc3nnc(-c4ccc(F)cc4)n3n2)CC1	?	-26%	-23	12µM*	-16%	?
CCc1ccccc1NC(=O)Nc1cc(C(=O)NCc2cccc(F)c2)ccc1N1CCCC1	2.6µM*	/	/	/	/	3.3µM*
Cc1c(C(=O)NCc2ccccc2)c(-c2ccccc2)nn1-c1ccccc1	?	3%	-3	?	8%	23µM*
COc1ccc(Cl)cc1-c1cc(C(=O)Nc2ccc(C)c(NS(C)(=O)=O)c2)[nH]n1	21µM*	23µM*	?	/	21µM*	18µM*
CC(C)CCNC(=O)c1cccc(Nc2nc3ccccc3n3nnnc23)c1	18µM*	/	/	/	/	21µM*
COc1ccc(CN2CCN(Cc3c[nH]c4ccccc34)CC2)c(OC)c1	0.29µM*	-18%	-29	/	-12%	-83%
CC(=O)N[C@@H](Cc1c[nH]c2ccccc12)C(=O)OCc1cc(C(F)(F)F)cc(C(F)(F)F)c1	-17%	?	-3	0%	-27%	-9%
COc1ccc(NC(=O)N2CC[C@@]3(CCCN(C(=O)c4cccn4C)C3)C2)cc1	-10%	/	/	/	/	1%
Cc1nc2c(c3c1[nH]c1ccccc13)C(O)CC(C)(C)C2 (centres undefined)	?	-1%	-11	?	0%	18µM*
O=C(c1ccc(-c2nnc(Nc3cccc(Cl)c3)c3ccccc23)cc1)N1C[C@H]2C[C@H](C1)c1cccc(=O)n1C2	16µM*	?	?	-24%	?	?
O=C1N[C@H](Cc2ccccc2)COC(=O)[C@H](Cc2ccc(F)cc2)CC/C=C/C[C@H]1CC(=O)N(CCO)Cc1ccccc1	23µM*	-24%	0	?	-22%	?
CCc1nc2ccc(C(=O)NCCCN3CCN(c4ccccc4F)CC3)cc2nc1CC	23µM*	?	-23	-11%	-5%	?
O=C(/C=C/c1c[nH]c2ccccc12)c1cccc2ccccc12	12µM*	?	-108*	1%	?	16µM*
CCOc1ccc(N(C)c2ccc(/C=C3/SC(=S)NC3=O)cc2)cc1	16µM*	?	21	-15%	?	?
O=C(CN1Cc2ccccc2OC(c2ccsc2)C1)N1CCN(Cc2ccc3c(c2)OCO3)CC1 (centres undefined)	23µM*	/	/	/	/	-11%[9.04 µM]
Cc1ccc(Cc2c(-c3ccc(F)cc3)nc3ccc(Cl)cn23)cc1	?	-13%	42	/	3%	?
O=C(c1ccco1)N1CCN(Cc2nc3cc(Cl)ccc3c(=O)[nH]2)CC1	-26%	?	0	-1%	-30%	-12%
Cc1ccccc1CN1CCc2nnc(C(C)NC(=O)C3CCN(C)CC3)n2CC1 (centres undefined)	2%	/	/	/	/	-2%
O=C(NCc1ccccc1)c1c[nH]c2ccc(S(=O)(=O)Nc3ccc4c(c3)OCCO4)cc2c1=O	-29%	-26%	-4	-28%	-27%	-24%
SMILES	TDP1 cell noCPT	HT1080 IDH1KD tx	IL1B secr inh	ELG1 DNA repair	HT1080-NT tox	TDP1 cell CPT
COCCNC(=O)C(C)N1c2cccc3cccc(c23)S1(=O)=O (centres undefined)	4%	15%	?	-2%	7%	-21%
Cc1nc2ccccc2c(=O)n1-c1ccc(NC(=O)C(F)(F)F)cc1	-18%	/	/	/	/	-21%
O=C(Oc1ccc(/C=N/NC(=O)c2ccccc2F)cc1)c1ccccc1	12µM*	6%	-2	?	6%	9.2µM*
Cc1cccc(Cn2c(-c3cccc(Br)c3)nc3ccccc32)c1	16µM*	/	/	/	/	18µM*
CCN1C(=NCCc2ccccn2)N[C@@H](c2cccc(F)c2)C(C(=O)OC)=C1C	?	4%	-15	-15%	-2%	-22%
CC1C=CC(C)C(C(=O)c2ccccc2)C1C(=O)c1ccccc1 (centres undefined)	23µM*	-23%	26	/	-16%	13µM*
O=c1cc(-c2ccccc2Cl)oc2cc(O)cc(O)c12	-27%	8%	46	10%	-3%	2%
Cc1c2cnn(-c3ccccc3)c(=O)c2c(C)n1CCCC(=O)Nc1ccc(F)cc1F	16µM*	/	/	/	/	?
COc1ccc(NC(=O)CN2C(=O)CSc3ccc(S(=O)(=O)N(C)C)cc32)cc1OC	-17%	/	/	/	/	-14%
COc1ccc(C(=O)N(C)[C@H]2C[C@H]3c4[nH]c5ccccc5c4CCN3C(=O)[C@H]2CO)cc1	?	0%	0	/	-3%	-17%
CCc1ccc(-n2nc(CO)c(C(=O)NC(C)c3ccc(Cl)cc3)n2)cc1 (centres undefined)	-15%	/	/	/	/	-28%
CCCCN(CC)CCNC(=O)c1cc2c(=O)[nH]c3ccc(C)cc3c2s1	?	18µM*	-100*	-4%	16µM*	?
c1ccc(N(c2ccccc2)c2nc(N3CCCC3)nc(-n3ccnc3)n2)cc1	26µM*	?	-9	?	?	?
c1ccc(NCc2nc3ccccc3n2CCOc2ccccc2)cc1	?	-6%	-11	?	2%	?
CCOc1cc(/C=C2\C(=O)N(Cc3ccc(C)cc3)C(C)=C2C(=O)OC)ccc1O	?	?	-22	13µM*	?	?
COc1ccccc1N1CCN(S(=O)(=O)CCNC(=O)c2cc(OC)c(OC)c(OC)c2)CC1	?	?	68	?	?	?
COc1ccc(S(=O)(=O)c2c(O)c3ccc(C(=O)NCc4ccccc4)cc3[nH]c2=O)cc1	-5%	/	/	/	/	18%

Bioassay records deposited in PubChem BioAssay by National Center for Advancing Translational Sciences (NCATS).
